Assay outcomes (PubChem)
TRPM1 prom inh = inhibitors of MITF-driven TRPM1 promoter in melanoma cells. 0.83% of 330,000 active. SK-MEL-5 TRPM1 promoter luciferase, 24 h. AID 488899. inhibition, % at 12.5 µM;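 active means mean inhibition across replicates of 60% or more, whatever share of single replicates reaches that level; inconclusive means some that reach 60%, reason not given; inactive means mean inhibition across replicates below 60%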
CF NFkB block = inhibitors of cystic fibrosis induced NF-kB | KKLEB NF-kB-GFP reporter, PAF-induced, GFP fluorescence overnight | inhibition, % at 5 µM | 0.86% of 360,000 active;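 active means at least 50% inhibition at 5 µM, scaled per plate between neutral and stimulator controls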;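 further: PAF is a Pseudomonas aeruginosa culture filtrate used as stimulus; plate controls were PAF-stimulated DMSO wells for no effect and unstimulated DMSO wells for full effect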
Shn3 3UTR inh = inhibitors of Schnurri-3 3'UTR reporter in osteoblasts | Clone20 osteoblast Shn3 3'UTR firefly luciferase, 24 h | 0.52% of 360,000 active | inhibition, % at 12.5 µM | AID 588674;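 active means mean inhibition of at least 75% with every replicate also reaching 75%; inconclusive means mean inhibition at least 75% but some replicate below; inactive means mean inhibition below 75%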;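 further: 0% = median of neutral control wells and 100% = pilot-screen positive control compound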
Peg3 prom inh = Peg3 promoter activity inhibition | 1.7% of 360,000 active | inhibition, % at 20 µM | HeLa PEG-Prom luciferase reporter, luminescence, overnight;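 active means inhibition of at least 50% at 20 µM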
HIF-2a block = blocks HIF-2a reporter activity. inhibition, % at 18.8 µM. 786-0 RCC cells HIF-2a reporter, luciferase luminescence, overnight. 0.72% of 360,000 active;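 active means inhibition of the luminescence signal of 40% or more relative to plate controls, in a single-dose primary screen at 18.75 µM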
KKLEB cytotox = reduces viability of KKLEB cystic fibrosis airway cells; KKLEB CF airway cells viability, ATPlite luminescence, overnight; active compounds read low; cells stimulated with P. aeruginosa culture filtrate; activity change (cytotoxicity), % at 5 µM; 0.36% of 360,000 active;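 active means corrected activity change at or below -50% at 5 µM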
Mdm2 MdmX conf = Mdm2/MdmX (human) interaction inhibition, confirmed. inhibition, % at 8 µM. 99% of 740 active. AID 504601. shares compounds with HIF-2a block. SaOS-2 split-luciferase Mdm2/MdmX complementation, luminescence;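 active means mean inhibition of the luminescence signal across two replicates at or above 26 percent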
Target sequence (O15151 whole entry, looked up): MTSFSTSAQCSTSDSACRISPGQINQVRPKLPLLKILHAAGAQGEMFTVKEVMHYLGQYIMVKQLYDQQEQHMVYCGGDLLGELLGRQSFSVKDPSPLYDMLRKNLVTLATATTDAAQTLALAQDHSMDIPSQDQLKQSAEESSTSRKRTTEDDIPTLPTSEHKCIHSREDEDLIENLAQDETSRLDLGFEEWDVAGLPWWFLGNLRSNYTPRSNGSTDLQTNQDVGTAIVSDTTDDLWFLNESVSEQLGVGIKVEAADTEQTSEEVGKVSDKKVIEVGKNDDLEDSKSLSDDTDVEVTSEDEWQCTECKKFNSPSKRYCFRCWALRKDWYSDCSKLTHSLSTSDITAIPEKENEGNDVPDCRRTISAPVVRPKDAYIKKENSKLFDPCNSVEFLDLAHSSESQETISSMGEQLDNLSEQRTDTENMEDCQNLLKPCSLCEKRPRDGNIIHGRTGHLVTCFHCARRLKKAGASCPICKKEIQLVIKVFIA
Target sequence (Q00987 whole entry, looked up): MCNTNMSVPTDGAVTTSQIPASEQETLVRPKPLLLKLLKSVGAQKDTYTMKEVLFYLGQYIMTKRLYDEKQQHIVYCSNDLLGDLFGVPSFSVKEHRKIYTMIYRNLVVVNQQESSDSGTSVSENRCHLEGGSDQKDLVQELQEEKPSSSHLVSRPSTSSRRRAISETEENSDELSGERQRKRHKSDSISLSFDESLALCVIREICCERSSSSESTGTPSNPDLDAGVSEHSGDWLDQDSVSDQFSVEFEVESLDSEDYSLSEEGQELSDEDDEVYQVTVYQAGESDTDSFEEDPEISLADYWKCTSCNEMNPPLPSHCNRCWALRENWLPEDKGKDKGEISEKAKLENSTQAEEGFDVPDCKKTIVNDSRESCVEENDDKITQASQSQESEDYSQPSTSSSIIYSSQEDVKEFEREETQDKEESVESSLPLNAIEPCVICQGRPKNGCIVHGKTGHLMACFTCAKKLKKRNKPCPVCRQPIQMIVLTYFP
HIF-2a conf = confirmation of HIF-2a inhibitors | shares compounds with HIF-2a block | 786-0 RCC cells, HIF-2a luciferase reporter luminescence, overnight | inhibition, % at 18.8 µM | 56% of 1,800 active | AID 651580;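 active means mean inhibition across four replicates of at least 40 percent at the single tested concentration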
HIF-1a cs = inhibits HIF-1a reporter, a counter-screen for HIF-2a inhibitors. shares compounds with HIF-2a block. MiaPaCa-2 HIF-1a luciferase reporter, desferoxamine, overnight. inhibition, % at 18.8 µM. 72% of 1,800 active;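 active means mean inhibition of the reporter signal across four replicates at the single tested dose of 50% or more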
Numbers without * were called inactive; u = inconclusive; x = no result given. The list is not random: actives were taken first. Their share in the collection is about 2.7%.

SMILES | TRPM1 prom inh | CF NFkB block | Shn3 3UTR inh | Peg3 prom inh | HIF-2a block | KKLEB cytotox | HIF-2a conf | HIF-1a cs | others
COc1ccc(C2c3ccc4ccccc4c3Oc3ncn(CCCN(C)C)c(=N)c32)cc1 (centres undefined) | 100.6* | 12.7 | 60.3 | 112.1* | 93.1* | -17.7 | -1.7 | 104.6* | Mdm2 MdmX conf=102.0*
CCCCn1c(C)nc2cc(S(=O)(=O)N3CCOCC3)ccc21 | 3.9 | 24.4 | -10.0 | 1.2 | 11.1 | -10.5 | x | x
CCCCN1C[C@H](C)[C@@H](CC(=O)NCc2ccccc2)C1=O | 1.6 | -1.8 | 7.6 | 0.8 | 12.0 | 14.8 | x | x
Cc1ccc(S(=O)(=O)NCCn2cnc([N+](=O)[O-])n2)cc1 | 5.8 | 13.4 | -0.7 | -2.4 | -0.7 | 1.0 | x | x
CC(C)Cn1cnc2c(c(-c3ccccc3)c(-c3ccccc3)n2Cc2ccco2)c1=N | 16.7 | 13.1 | 2.5 | 104.3* | 58.1* | -15.0 | 15.5 | 102.2*
COc1ccc(NC(=O)CCCSc2ccccc2)cc1 | -30.9 | -3.2 | -0.8 | -89.1 | -131.6 | 13.9 | x | x
Cc1cc(C)n(S(=O)(=O)/C=C/c2ccccc2)n1 | 8.2 | 8.8 | 7.7 | 18.9 | 23.4 | 7.0 | x | x | Mdm2 MdmX conf=93.2*
CCC(C)(C)c1ccc(OCCCC[n+]2ccc(C)cc2)c(C(C)(C)CC)c1 | x | x | x | x | x | x | x | x | Mdm2 MdmX conf=102.0*
CC(=O)c1c(C)oc2ccc(N(C(C)=O)S(=O)(=O)c3ccc(Cl)c([N+](=O)[O-])c3)cc12 | 65.0* | 42.3 | -9.9 | 104.3* | 69.1* | -9.4 | -1.2 | 107.0*
CCn1c(=O)cc(SCC(=O)NCc2ccc(C)cc2)c2ccccc21 | 2.5 | -8.2 | -8.6 | 2.4 | 2.7 | -12.4 | x | x
CCn1c(=O)oc2cc(NC(=O)CCl)ccc21 | 36.7 | -61.8 | 47.1 | 47.0 | 40.2* | 17.1 | 17.6 | 84.1*
CCOC(=O)c1c(SCCN2CCCC2)n(-c2ccccc2)c(=S)n(-c2ccccc2)c1=O | 95.7* | -28.9 | u | 100.0* | 77.5* | 5.7 | 93.2* | 102.0*
CNC(=O)c1cc(Oc2ccc(NC(=O)Nc3ccc(Cl)c(C(F)(F)F)c3)cc2)ccn1 | 17.5 | 74.7* | 72.8 | 48.9 | 14.9 | -11.9 | x | x | Mdm2 MdmX conf=99.5*
Cc1cc(C(=O)COc2cccnc2[N+](=O)[O-])c(C)n1Cc1ccco1 | -10.2 | 4.1 | 23.5 | -52.6 | 13.1 | 5.6 | x | x
CCOC(=O)c1[nH]c2ccc(OC)cc2c1NC(=O)CN1CCC2(CC1)OCCO2 | -10.6 | -0.2 | -7.6 | 17.3 | 9.2 | 3.9 | x | x
C=C1[C@@H](O)[C@H](Cc2ccccc2)N(Cc2ccccc2Br)S1(=O)=O | 4.8 | 84.8* | 12.3 | 96.8* | 70.7* | -93.4* | 54.9* | 106.1*
CCCCCCCCCCCCCCCC[n+]1ccc(C(N)=O)cc1 | 18.4 | 62.6* | 68.6 | 98.4* | 79.8* | -69.0* | 53.2* | 99.9* | Mdm2 MdmX conf=100.2*
Cc1ccc(N(CC(=O)NCCc2ccc(F)cc2)S(=O)(=O)c2ccc(Cl)c([N+](=O)[O-])c2)c(C)c1 | 47.9 | -0.8 | 12.8 | 104.0* | 92.2* | -2.3 | 32.1 | 107.7*
Cc1cc2c(cc1C)CSC(c1ccccc1O)SC2 | -8.3 | -24.3 | 32.4 | 1.4 | -3.2 | 3.8 | x | x
O=C1c2ccccc2-c2onc3ccc(Oc4ccccc4)c1c23 | 97.1* | 85.3* | 90.5* | 104.4* | -5.7 | -82.7* | x | x | Mdm2 MdmX conf=102.7*
COc1cccc(CNC(=O)c2cc3oc4ccccc4c3n2C)c1OC | 9.8 | 4.5 | -1.4 | -5.9 | -17.5 | -10.6 | x | x | Mdm2 MdmX conf=100.2*
COc1ccc(C#Cc2c(-c3ccc(OC)cc3)oc3ccc(-c4ccc(OC)cc4)cc23)cc1 | -3.2 | 21.1 | 1.5 | -4.5 | -0.5 | -23.8 | x | x
COc1ccc2[nH]c3c(c2c1)CCN1C(=O)C(CC(=O)NCCCn2ccnc2)C[C@H](C(=O)N2CCOCC2)[C@@]31C (some centres undefined) | -6.0 | 4.2 | 3.2 | 2.4 | -11.1 | 6.6 | x | x
CC(C)NC(=O)/C(C#N)=C/c1cccc(NC(=O)c2ccccc2Cl)c1 | 6.7 | 25.4 | 8.2 | 9.2 | 47.9* | -18.2 | 34.4 | 15.2
COc1ccc(Cn2c(SCc3cc(C)ccc3C)nc3cc(OC)c(OC)cc3c2=N)cc1 | 88.7* | 25.0 | 95.9* | 103.9* | 94.7* | -43.6 | 1.5 | 106.6* | Mdm2 MdmX conf=102.7*
SMILES | TRPM1 prom inh | CF NFkB block | Shn3 3UTR inh | Peg3 prom inh | HIF-2a block | KKLEB cytotox | HIF-2a conf | HIF-1a cs | others
CC1=NN(c2ccccc2)C(=O)/C1=C\c1cn(-c2ccccc2)nc1C | -11.2 | -2.0 | 6.2 | -9.9 | 9.3 | 5.8 | x | x
Cn1c(=O)n(C)c2cc(NC(=O)CCl)ccc21 | 29.0 | -79.8 | -21.0 | -41.7 | 51.0* | -3.3 | 22.9 | 80.9*
O=C(CCl)N(c1ccccc1)C1CCCCC1 | 95.2* | 92.1* | 96.7* | 110.0* | 60.7* | -91.6* | 91.8* | 105.5* | Mdm2 MdmX conf=103.5*
Cc1ccccc1Sc1ncnc2onc(C)c12 | 10.3 | 6.8 | -11.6 | 5.7 | 8.5 | 3.6 | x | x
COc1cc(C=NNC(=O)c2ccc(NS(=O)(=O)c3cccs3)cc2)cc(Br)c1O | -8.5 | -5.9 | -5.7 | 0.6 | 12.8 | -4.2 | x | x
CCOC(=O)C1CCCN(C(=O)c2ccc(C(F)(F)F)nc2C)CC1 (centres undefined) | x | 0.1 | -9.1 | -6.5 | -2.7 | 5.8 | x | x
Cc1ccc(NC(=O)CCN2C(=O)NC3(CCCC3)C2=O)c(C)c1 | -8.8 | -5.1 | -1.4 | 1.0 | 6.4 | 4.1 | x | x
Cc1nc([N+](=O)[O-])c(Br)n1Cc1ccccc1 | 15.8 | 34.1 | 6.4 | -1.0 | 18.3 | -3.0 | x | x
CC(C)(C)c1cc(/C=N/O)cc(C(C)(C)C)c1O | -4.2 | 37.7 | 0.5 | 8.4 | 42.8* | 1.4 | 25.7 | 48.9
O=Cc1s/c(=N\S(=O)(=O)c2ccccc2)n(CCCCl)c1Cl | 96.7* | 89.3* | 92.5* | 108.8* | 96.4* | -68.8* | 93.4* | 101.7*
OC[C@H]1O[C@H](OC[C@H]2O[C@H](OC[C@H]3O[C@H](O[C@]4(CO)O[C@H](CO)[C@@H](O)[C@@H]4O)[C@H](O)[C@@H](O)[C@@H]3O)[C@H](O)[C@@H](O)[C@H]2O)[C@H](O)[C@@H](O)[C@H]1O | 3.0 | 19.5 | -21.8 | -6.1 | -2.2 | -18.3 | x | x
COC(=O)c1cc(=O)n(Cc2ccco2)c(=Nc2ccc(F)c(Cl)c2)s1 | -1.4 | 3.7 | 27.7 | 102.2* | 67.4* | 0.6 | 62.3* | 105.3*
O=C(CN(c1cccc(C(F)(F)F)c1)S(=O)(=O)c1ccc(Cl)c([N+](=O)[O-])c1)NCc1ccccc1Cl | 54.6 | -10.3 | 30.3 | 100.8* | 70.1* | -2.2 | 21.6 | 104.3*
COc1ccc(Nc2nnc(SCC(=O)NC3CCCC3)s2)cc1 | x | -4.8 | -12.7 | -57.8 | -52.7 | 17.6 | x | x
COc1cc(CNC2CCCC2)cc(Cl)c1OCc1ccccc1Cl | 82.0* | 11.1 | 34.1 | 94.2* | 82.0* | -23.4 | 6.7 | 106.6*
